Pf apPOL inh: Pf-apPOL DNA polymerase inhibition | Recombinant Pf-apPOL, molecular beacon fluorescence, 1.5 h | inhibition, % at 10 µM | actives 0.25% (n = 210,000)
mHTT-CaM PPI inh: disrupts binding of mutant huntingtin to calmodulin. P42858. AlphaScreen His-mHTT/GST-CaM binding, luminescence. inhibition, % at 15 µM. actives 3.6% (n = 190,000)
Each line names hits and unclear results; the compound was inactive in the other large screens. This excerpt belongs to a sample that is enriched for hits. No stated cut-off is given here; in the data, active means inhibition above about 50%; inactive means the rest.

Cc1nc(C)c(-c2nnc(NC(=O)CCS(=O)(=O)c3ccccc3)o2)s1	none
COc1ccc(C(=O)Nc2ccc(-c3ccc([N+](=O)[O-])cc3)cc2)c(OC)c1OC	none
COc1cccc(C(=O)NCc2[nH]nc3ccccc23)c1	mHTT-CaM PPI inh 52
Cc1nnc(N2C(=O)C(O)=C(C(=O)c3ccco3)C2c2cccc(Oc3ccccc3)c2)s1 (configuration not stated)	mHTT-CaM PPI inh 56
CCOc1ccccc1Oc1coc2cc(OC(=O)c3ccc([N+](=O)[O-])cc3)ccc2c1=O	none
COc1ccc(C)cc1NC(=O)CN1CCc2ccccc2C1C(=O)N1CCC(C)CC1 (configuration not stated)	mHTT-CaM PPI inh 61
CCOc1ccc(C(=O)Nc2cccc(-c3nc4ccccc4o3)c2)cc1	none
O=C(C1CCN(Cc2cccc(OCc3ccccc3)c2)CC1)N1CCOCC1	none
CCCCC(=O)N1CCc2c(c(C(=O)NCc3cccc(C)c3)nn2C)C1	mHTT-CaM PPI inh 59
N#CC1=C(N)Oc2cc(O)c(C=Nc3ccc(Br)cc3)cc2C1c1ccco1 (configuration not stated)	mHTT-CaM PPI inh 100
CC(=O)N1CCc2sc(S(=O)(=O)N3CCN(c4cc(C)ccc4C)CC3)cc2C1	none
CC(=O)Nc1ccc(Nc2cc(C(C)C)c(O)c(C(C)C)c2)cc1	mHTT-CaM PPI inh 74.3
Cc1cccc(C)c1OCC(=O)Nc1nccs1	none
O=S1(=O)N=C(N/N=C/c2cc(Cl)ccc2O)c2ccccc21	mHTT-CaM PPI inh active (no result: Pf apPOL inh)
CC1(C)CC(C)(c2ccc(Cl)cc2)c2ccccc2N1 (configuration not stated)	mHTT-CaM PPI inh 85
O=C(CSc1nnc2c(n1)[nH]c1ccccc12)Nc1ccccc1	none
Cc1nc(C(N)=NOC(=O)c2c(-c3ccccc3)noc2C)cs1	none (no result: mHTT-CaM PPI inh)
O=c1[nH]c2ccc(Cl)cc2c(-c2ccccc2)c1C1=NOC(c2ccccc2)C1 (configuration not stated)	mHTT-CaM PPI inh 100
O=c1sc2ccccc2c(Nc2ccc([N+](=O)[O-])cc2)c1[N+](=O)[O-]	none (no result: Pf apPOL inh)
Cc1cc(NC(=O)Cc2ccc(S(C)(=O)=O)cc2)on1	none
CCOC(=O)c1cccc(NS(=O)(=O)c2ccc3[nH]c4c(c3c2)CCCC4)c1	mHTT-CaM PPI inh 95
Cc1ccc2ncn(C3CCN(C(=O)COc4ccccc4)CC3)c2c1	none
Cc1cccc(CNc2ccc3c(c2)OCO3)c1	mHTT-CaM PPI inh 100
CN(C)c1ccc(CCCNS(=O)(=O)Cc2cccc(Cl)c2)cc1	none
CCOc1ccc(Nc2nc(-c3sc(NC(C)=O)nc3C)cs2)cc1	mHTT-CaM PPI inh 64
Oc1ccccc1CNc1cccc(C(F)(F)F)c1	none
COc1ccc(CCCC(=O)O)cc1C	Pf apPOL inh 63
O=C(N/C(=C\c1ccc(Br)cc1)c1nc2ccccc2o1)c1ccco1	mHTT-CaM PPI inh 94
CC(C)C(=O)NC(c1ccc(Cl)cc1Cl)c1ccc2cccnc2c1O (configuration not stated)	mHTT-CaM PPI inh 96
Cc1ccc(S(=O)(=O)N2CCN(C(=O)C3CCCCC3)CC2)cc1	none (no result: mHTT-CaM PPI inh)
CCOc1coc(C(=O)NCCc2ccc(Cl)cc2)cc1=O	none
COCC(=O)N1CCc2c(c(C(=O)NCc3ccc(Cl)cc3)nn2C)C1	none
CCOC(CNC(=O)c1ccc2c(c1)ncn2-c1ccc(C)c(Cl)c1)OCC	none
Fc1ccccc1CN1CCc2nc(N3CCOCC3)ncc2C1	none
Cn1c(=O)c2c(nc(NCc3ccccc3)n2C)n(C)c1=O	none
O=c1ccc(-c2noc(C3CCCCC3)n2)c[nH]1	none
Cc1ccc(NC(=O)CC(C)C)c(NC(=O)CC(C)C)c1	none
CC(C)[C@@H](CC#N)N1CCN(Cc2ccccc2)CCC1=O	none
c1cc2c(cc1-n1nnnc1SCc1nn[nH]n1)OCO2	none
Cc1c(Cl)c(C)c(C=O)c(O)c1Br	mHTT-CaM PPI inh 79
O=S(=O)(Nc1ccc(Cl)cn1)c1ccc2[nH]c3c(c2c1)CCCC3	mHTT-CaM PPI inh 55
O=C(NCc1cccs1)Nc1nc(-c2ccccn2)cs1	mHTT-CaM PPI inh 100
COc1ccccc1C(=O)Nc1ccc(C)cc1Br	none
COc1ccccc1C(=O)Nc1ccc(S(=O)(=O)Nc2cc(C)nc(C)n2)cc1	none
CCOc1cc(C=O)c(Br)cc1OCc1ccccc1	none
NCCCCN=C(N)N	none (no result: mHTT-CaM PPI inh)
CCC(C)c1ccc(OCCCCN2CCN(C)CC2)cc1 (configuration not stated)	mHTT-CaM PPI inh 54
O=C(NCCC1=CCCCC1)C1CN(C(=O)c2ccc3c(c2)OCO3)C1	none
Cc1cc(-c2ccccc2)n[nH]1	Pf apPOL inh 83
CSc1sc(-c2ccnc(SCC(=O)c3ccc(Cl)cc3)n2)c2c1C(=O)CCC2	none (no result: mHTT-CaM PPI inh)
Cc1cccc(COC[C@H](CC(C)C)N2CCN(C(=O)c3ccc(C(C)(C)C)cc3)CCC2=O)c1	none
O=C1C(=O)N(Cc2ccc(F)cc2)c2ccc(Br)cc21	mHTT-CaM PPI inh 70.0
CC(=O)N1CCN(c2nc3c(s2)CC(C(=O)NCc2cccc(Cl)c2)CC3)CC1 (configuration not stated)	none
Cc1ccc(-c2cc(C(=O)N3CCCCCC3)ccn2)s1	none
COCCn1cc2c3c(cccc31)CN(C(=O)c1cc(F)cc(F)c1)CC2	none
CC(C)(C)C(=O)NCCC(O)C(C)(C)C (configuration not stated)	none
CCOc1cc([N+](=O)[O-])cc(C=Nc2ccc3ncccc3c2)c1O	none
COc1ccc(C2Nc3c(OC)cccc3C3C=CCC32)cc1[N+](=O)[O-] (configuration not stated)	mHTT-CaM PPI inh 66
Cc1cc(C)cc(N2COc3cc4c(cc3C2)OCO4)c1	mHTT-CaM PPI inh 53
COc1ccc(C2=NN(C(=O)CN(C)C(C)=O)C(c3ccc(Cl)cc3)C2)cc1 (configuration not stated)	none
CN(C)c1ccc(CNc2ccc3c(c2)ncn3C(C)(C)C)cc1	mHTT-CaM PPI inh 78
CN(Cc1ccco1)C(=O)C1CCN(c2cncnc2N2CCOCC2)CC1	none
COc1ccc(N=Cc2[nH]c3ccc(Br)c(Cl)c3c2O)cc1	none
Cc1nc(C(=O)NCCc2ccc(Cl)cc2)c(C)n1C1CCN(S(C)(=O)=O)CC1	mHTT-CaM PPI inh 61
Cc1cc(NC(=O)Nc2ccc(Cl)c(Cl)c2)no1	none
COc1cc(OC)c2ccc(=O)oc2c1C(CCN1CCCC1)c1ccc(N(C)C)cc1 (configuration not stated)	none
Cc1cc(NC(=O)c2noc3c2CCCCC3)nn1Cc1ccc(Cl)cc1	none
Cc1[nH]nc(-c2ccccc2)c1Br	none
COc1cccc(C2C=C(c3ccc(Br)cc3)Nc3ncnn32)c1OC (configuration not stated)	mHTT-CaM PPI inh 66
COc1ccccc1Oc1c(C)oc2c(CN3CCCC(C)C3)c(O)ccc2c1=O (configuration not stated)	none
CCCCC[C@@H](C)N1C[C@@H](COCc2ccccc2)Oc2cc(N3CCC[C@@H]3CO)ccc2S1(=O)=O	none
Cc1nnc(-c2ccccc2)n1-c1ccc([N+](=O)[O-])cc1	none
O=C1Cc2cc(NC(=O)c3ccccc3Br)ccc2N1	none
COc1cc(C(=O)NCCSc2c[nH]c3ccccc23)cc(OC)c1OC	none
